From PubChem BioAssay (NCI) come the findings set out here.

Common to all, as to experiment: NCI-60 one-dose screen, 48 h (100 = growth as untreated, 0 = no growth, -100 = all killed)
In one experiment the test system is SK-MEL-2 melanoma. The note with it: 10 µM unless noted.
Another experiment relates to EKVX NSCLC. The note with it: 10 µM unless noted.
A further experiment relates to SN12C renal. The note with it: 10 µM unless noted.
A further experiment relates to UO-31 renal. The note with it: 10 µM unless noted.
In a further experiment the test system is TK-10 renal. The note with it: 10 µM unless noted.
The subject of another experiment is ACHN renal. The note with it: 10 µM unless noted.
For a further experiment, the system named is CAKI-1 renal. The note with it: 10 µM unless noted.
The subject of the next experiment is A498 renal. The note with it: 10 µM unless noted.
For another experiment, the system named is CCRF-CEM leukemia. The note with it: 10 µM unless noted.
Another experiment relates to MOLT-4 leukemia. The note with it: 10 µM unless noted.
Another experiment concerns SR leukemia. The note with it: 10 µM unless noted.
For the next experiment, the system named is RPMI-8226 leukemia. The note with it: 10 µM unless noted.
The next experiment has as its system OVCAR-8 ovarian. The note with it: 10 µM unless noted.
A further experiment relates to OVCAR-5 ovarian. The note with it: 10 µM unless noted.
The subject of a further experiment is OVCAR-4 ovarian. The note with it: 10 µM.
The test system of another experiment is SK-OV-3 ovarian. The note with it: 10 µM unless noted.
Another experiment relates to IGROV1 ovarian. The note with it: 10 µM unless noted.
For another experiment, the system named is OVCAR-3 ovarian. The note with it: 10 µM unless noted.
The next experiment deals with HS 578T breast. The note with it: 10 µM unless noted.
The test system of another experiment is NCI/ADR-RES ovarian. The note with it: 10 µM unless noted.

SMILES strings stand for the structures. This is part of a sample that, as a whole, favours compounds with a hit. Of some 83,000 tested, about 20% had one in any assay.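 Each cell line was grown in a 96-well plate and treated with one concentration of compound for 48 hours. Values below 10 were considered active.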 Unmarked numbers belong to inactive results. The source made the active and inactive calls.

As to `O=C(NCc1ccc(Cn2c(=O)sn(-c3ccccc3)c2=O)cc1)OCc1ccc2c(Br)cc(Br)c(O)c2n1`, the growth was -52.4% (active) in the experiment with SK-MEL-2 melanoma; -92.3% (active) in the experiment on EKVX NSCLC; -61.4% (active) in the experiment on SN12C renal; -100% (active) in the experiment with UO-31 renal; -90.5% (active) with TK-10 renal; -100% (active) in the experiment on ACHN renal. In addition, the growth is -74.9% (active) in the experiment with CAKI-1 renal; -41.6% (active) in the experiment on A498 renal; 4.61% (active) in the experiment with CCRF-CEM leukemia; 2% (active) with MOLT-4 leukemia; 4.62% (active) in the experiment on SR leukemia; -17.7% (active) in the experiment with RPMI-8226 leukemia. In addition, the growth with OVCAR-8 ovarian was 0.865% (active); in the experiment on OVCAR-5 ovarian it was -62.7% (active); in the experiment on OVCAR-4 ovarian it was -52.9% (active); in the experiment on SK-OV-3 ovarian it was 55.2%; with IGROV1 ovarian, -80.4% (active); with OVCAR-3 ovarian, -90.9% (active). The growth with HS 578T breast was -1.98% (active); with NCI/ADR-RES ovarian, -1.25% (active).
As to `CSc1nc(=S)c2nc(SC)n(-c3ccccc3)c2[nH]1`, the growth is 83.1% in the experiment with SK-MEL-2 melanoma; 105% in the experiment with EKVX NSCLC; 96.7% in the experiment on SN12C renal; 83.9% in the experiment on UO-31 renal; 96.9% in the experiment on TK-10 renal; 102% in the experiment on ACHN renal. Besides, the growth in the experiment with CAKI-1 renal was 90.9%; in the experiment on A498 renal, 86.6%; in the experiment with CCRF-CEM leukemia it was 82.5%; with MOLT-4 leukemia, 107%; in the experiment on SR leukemia, 104%; in the experiment with RPMI-8226 leukemia, 90.7%. Also, the growth is 100% in the experiment with OVCAR-8 ovarian; 104% in the experiment with OVCAR-5 ovarian; 104% in the experiment with OVCAR-4 ovarian; 96.4% in the experiment on SK-OV-3 ovarian; 101% in the experiment on IGROV1 ovarian; 105% with OVCAR-3 ovarian. The results for the growth in the experiment on HS 578T breast and with NCI/ADR-RES ovarian were 92.3% and 101%, respectively.
As for `O=C(CSc1nccc(Nc2ccc(S(=O)(=O)Nc3ccccn3)cc2)n1)c1ccc(Cl)cc1`, the growth in the experiment on SK-MEL-2 melanoma is 97.8%; with EKVX NSCLC it was 101%; with SN12C renal it was 90.7%; with UO-31 renal it was 71.3%; with TK-10 renal, 109%; in the experiment with ACHN renal, 89.8%. Moreover, the growth in the experiment with CAKI-1 renal was 83%; with A498 renal, 115%; in the experiment on CCRF-CEM leukemia it was -44.8% (active); in the experiment on MOLT-4 leukemia, 81.4%; with SR leukemia, 75.5%; in the experiment with RPMI-8226 leukemia, 71.3%. Also, the growth in the experiment on OVCAR-8 ovarian is 84.2%; in the experiment on OVCAR-5 ovarian it was 111%; with OVCAR-4 ovarian, 80.2%; in the experiment with SK-OV-3 ovarian, 95.4%; in the experiment on IGROV1 ovarian it was 77.9%; in the experiment with OVCAR-3 ovarian, 95.8%. In addition, the growth was 89.1% with HS 578T breast and 103% in the experiment on NCI/ADR-RES ovarian.
On to `O=C(NCCCNC(=O)OCc1ccc2cccc(O)c2n1)OCc1ccc2cccc(O)c2n1`, for which the growth in the experiment with SK-MEL-2 melanoma was 71.3%; in the experiment with EKVX NSCLC, 79.9%; in the experiment with SN12C renal, 40.4%; with UO-31 renal, 26.9%; in the experiment on TK-10 renal, 49.6%; with ACHN renal, 19.8%. The growth with CAKI-1 renal was 21%; in the experiment with A498 renal, 60.9%; in the experiment on CCRF-CEM leukemia it was 6.81% (active); with MOLT-4 leukemia it was 21.7%; with SR leukemia it was 12.1%; with RPMI-8226 leukemia it was 18.4%. For the same compound, the growth with OVCAR-8 ovarian is 23%; with OVCAR-5 ovarian, 59.9%; in the experiment on OVCAR-4 ovarian it was 39.2%; in the experiment on SK-OV-3 ovarian it was 76.6%; in the experiment on IGROV1 ovarian, 24.1%; with OVCAR-3 ovarian, 14.8%. Moreover, the figures for the growth in the experiment on HS 578T breast and in the experiment on NCI/ADR-RES ovarian were 57.2% and 41.5%, respectively.
With `Cc1ccc2c(c1)C(C)Cc1c(Cl)ncnc1N2C` (stereo not given), the growth in the experiment on SK-MEL-2 melanoma was -21.4% (active); in the experiment with EKVX NSCLC it was 22.2%; with SN12C renal, 32.8%; with UO-31 renal, 18%; in the experiment on TK-10 renal, 18.3%; with ACHN renal it was 32%. The growth in the experiment with CAKI-1 renal is 31%; with A498 renal, -19.2% (active); in the experiment with CCRF-CEM leukemia it was 49.7%; with MOLT-4 leukemia it was 13.6%; in the experiment on SR leukemia, 22.6%; in the experiment with RPMI-8226 leukemia, 28.2%. The growth with OVCAR-8 ovarian was 11.9%; in the experiment with OVCAR-5 ovarian, 40.4%; in the experiment with OVCAR-4 ovarian it was 19.5%; in the experiment with SK-OV-3 ovarian it was 15.7%; in the experiment on IGROV1 ovarian, 61%; in the experiment on OVCAR-3 ovarian, 6.8% (active). Further, the growth in the experiment with HS 578T breast is 32.7%; with NCI/ADR-RES ovarian it was 10.7%.
For `C=CCCCCOc1ccccc1-c1cnc(OCCCCC=C)n1C`, the growth in the experiment with SK-MEL-2 melanoma is 46.1%; in the experiment on EKVX NSCLC, 85.2%; with SN12C renal, 91.1%; with UO-31 renal, 69.3%; in the experiment on TK-10 renal it was 75%; with ACHN renal, 84.5%. Further, the growth is 54.9% in the experiment on CAKI-1 renal; 51.1% in the experiment on A498 renal; 80.9% in the experiment with CCRF-CEM leukemia; 91.4% in the experiment with MOLT-4 leukemia; 30.7% in the experiment on SR leukemia; 80.8% in the experiment on RPMI-8226 leukemia. The growth in the experiment with OVCAR-8 ovarian is 83.9%; with OVCAR-5 ovarian, 95.2%; in the experiment on OVCAR-4 ovarian, 97.9%; with SK-OV-3 ovarian it was 75%; with IGROV1 ovarian, 62.9%; in the experiment on OVCAR-3 ovarian, 51.3%. Moreover, the results for the growth in the experiment on HS 578T breast and in the experiment with NCI/ADR-RES ovarian were 66.4% and 30.4%, respectively.
Turning to `O=[N+]([O-])c1cccc(N=NNc2cccc([N+](=O)[O-])c2)c1`, the growth in the experiment with SK-MEL-2 melanoma was 104%; with EKVX NSCLC, 84.6%; with SN12C renal, 89.5%; in the experiment with UO-31 renal it was 80%; in the experiment on TK-10 renal, 69.7%; in the experiment with ACHN renal, 95.7%. Further, the growth in the experiment on CAKI-1 renal is 87.5%; in the experiment with A498 renal, -2.16% (active); with CCRF-CEM leukemia, 84.3%; with MOLT-4 leukemia, 82.7%; in the experiment on SR leukemia, 95.1%; with RPMI-8226 leukemia, 86%. Moreover, the growth in the experiment with OVCAR-8 ovarian was 99.5%; with OVCAR-5 ovarian, 94.6%; in the experiment on OVCAR-4 ovarian it was 88.7%; in the experiment with SK-OV-3 ovarian, 104%; with IGROV1 ovarian, 125%; in the experiment on OVCAR-3 ovarian, 101%. In addition, the growth in the experiment on HS 578T breast was 101%; in the experiment with NCI/ADR-RES ovarian it was 94.4%.
